An excerpt weighted towards active compounds, which were near 0.41% of everything screened.
GAA glycogen: GAA glycogen-cleavage inhibition or activation | P10253 | recombinant GAA, glycogen substrate, Amplex Red glucose oxidase fluorescence | Potency, µM (doses to about 76.4 µM), inactives show top-dose activity change, negative = inhibition, hits mostly inhibitors | 0.38% of 300,000 active;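 further: potency means the concentration at half of the fitted maximal effect; 0% = full enzyme reaction and -100% = no-enzyme basal signal; the screen sought inhibitors and activators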
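Recombinant human alpha-glucosidase (4 nM final) hydrolysed bovine liver glycogen (30 ug) for 40 min at 37 C in pH 5.0 citrate/phosphate with 0.01% Tween-20. Released glucose detected by glucose oxidase/Amplex Red, Ex 573/Em 610 nm. Compounds up to 77 uM; AC50 from Hill fits.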
GLA spleen mod: inhibitors or activators of human alpha-galactosidase in spleen homogenate | P06280 | human spleen homogenate, 4MU-alpha-Gal fluorescence, 40 min | Potency, µM (series often up to 80 µM), inactives show at the highest dose activity change, negative = inhibition, hits mostly inhibitors | 0.008% of 240,000 active;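 further: potency means the concentration at half of the fitted maximal effect; 0% = enzyme with vehicle and -100% = no enzyme basal signal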
Target sequence (P06280 32-429 limits assumed): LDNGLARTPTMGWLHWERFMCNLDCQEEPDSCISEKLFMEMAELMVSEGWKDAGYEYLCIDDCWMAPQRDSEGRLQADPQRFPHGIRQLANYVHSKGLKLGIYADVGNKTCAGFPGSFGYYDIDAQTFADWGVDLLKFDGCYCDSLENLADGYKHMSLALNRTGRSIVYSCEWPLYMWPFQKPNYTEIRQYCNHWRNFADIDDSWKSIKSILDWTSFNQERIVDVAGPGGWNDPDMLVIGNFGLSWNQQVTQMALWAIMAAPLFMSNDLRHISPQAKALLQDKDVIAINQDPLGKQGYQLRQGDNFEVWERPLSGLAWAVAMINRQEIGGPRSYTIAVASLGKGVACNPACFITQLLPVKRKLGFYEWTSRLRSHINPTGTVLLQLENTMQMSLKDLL
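Fluorogenic readout (Ex 365/Em 440 nm) of 4-methylumbelliferone released from 1 mM 4-MU-alpha-galactoside by spleen homogenate, 40 min at 37C, pH 5.0. Data normalized to no-enzyme and enzyme controls; Hill-equation AC50 from compound titrations.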
N370S GC mod: N370S glucocerebrosidase modulation, Gaucher chaperone candidate; P04062; N370S GC spleen homogenate, 4MU-glucoside fluorescence; Potency, µM (titrated, usually from 59.4 µM), for inactives: at the top dose activity change, negative = inhibition, hits mostly inhibitors; 0.092% of 330,000 active; AID 2101;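 further: potency means the concentration at half of the fitted maximal effect; 0% = full enzyme activity and -100% = no enzyme basal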
GAA inh: blocks human lysosomal alpha-glucosidase; P10253; purified human GAA, 4-MU-alpha-glucoside fluorescence; Potency, µM (top dose mostly 76.9 µM), without a hit: top-dose activity change, negative = inhibition, usual class: inhibitors; 0.005% of 200,000 active;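 further: potency means the concentration at half of the fitted maximal effect; plate controls were uninhibited enzyme wells for no effect and no-enzyme background for full effect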
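Read-out is 4-methylumbelliferone fluorescence (Ex 365/Em 440 nm) after NaOH/glycine stop at pH 10. Enzyme 4 nM, substrate 400 uM, pH 5.0 citrate buffer, 20 min room temperature; AC50 from Hill-equation concentration-response.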
GLA inh pH 4.5: inhibitors of human alpha-galactosidase A at pH 4.5; activity change, negative = inhibition, % at 105 µM; 230,000 tested, under 10 active; purified enzyme, 4-MU-alpha-Gal fluorescence, pH 4.5; P06280;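 further: 0% = full activity with enzyme and -100% = basal without enzyme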
aGlu spleen mod: inhibitors or activators of human alpha-glucosidase in spleen homogenate; Potency, µM (doses to about 79.9 µM), inactives show at the top dose activity change, negative = inhibition, most hits filed as inhibitors; AID 2112; 0.006% of 240,000 active; P10253; human spleen homogenate, 4-MU-alpha-glucoside fluorescence;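 further: potency means the concentration at half of the fitted maximal effect; 0% = enzyme with vehicle and -100% = no enzyme basal signal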
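Compounds were titrated against alpha-glucosidase in spleen homogenate at pH 5.0, with 1 mM 4-methylumbelliferyl substrate for 40 min at 37 C. Reactions were quenched with pH 10 NaOH/glycine and fluorescence measured.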
Numbers without * were called inactive; [ ] = another dose, or the depositor's remark. The call rests on the fitted dose curve; in most records, active means well fitted curve in the direction sought with a large enough effect; inconclusive means small, poorly fitted or top-dose-only effect, or another doubt; inactive means no such curve, though single readings can be large; an effect the other way counts as inactive or inconclusive.

How did COc1ccc(-n2c(=O)c3c4c(sc3n(Cc3ccc(F)cc3)c2=O)CN(C(C)=O)CC4)c(OC)c1 do in these assays?
GAA glycogen: 56.2µM*

What do the screens show for `CC[C@H](C)[C@H](NC(=O)[C@H](Cc1ccc(O)cc1)NC(=O)[C@H](Cc1cnc[nH]1)NC(=O)[C@H](CCCNC(=N)N)NC(=O)[C@H](CC(C)C)NC(=O)[C@H](C)NC(=O)[C@H](CO)NC(=O)[C@H](Cc1ccc(O)cc1)NC(=O)[C@H](Cc1ccc(O)cc1)NC(=O)[C@H](CCCNC(=N)N)NC(=O)[C@H](C)NC(=O)[C@H](CC(C)C)NC(=O)[C@H](CC(=O)O)NC(=O)[C@H](CCC(=O)O)NC(=O)[C@H](C)NC(=O)[C@@H]1CCCN1C(=O)[C@H](C)NC(=O)[C@H](CC(=O)O)NC(=O)[C@H](CCC(=O)O)NC(=O)CNC(=O)[C@@H]1CCCN1C(=O)[C@H](CC(N)=O)NC(=O)[C@H](CC(=O)O)NC(=O)[C@@H]1CCCN1C(=O)[C@H](CCCCN)NC(=O)[C@@H](N)CO)C(=O)N[C@@H](CC(N)=O)C(=O)N[C@@H](CC(C)C)C(=O)N[C@H](C(=O)N[C@H](C(=O)N[C@@H](CCCNC(=N)N)C(=O)N[C@@H](CCC(N)=O)C(=O)N[C@@H](CCCNC(=N)N)C(=O)N[C@@H](Cc1ccc(O)cc1)C(N)=O)[C@@H](C)O)[C@@H](C)CC`?
GLA spleen mod: -5.5%; N370S GC mod: -2.7%; aGlu spleen mod: -7.8%

What do the screens show for `O=C1NCCCC2c3c(cc(Br)c(O)c3Br)OC12N1CCOCC1` (configuration not stated)?
GAA glycogen: -14.0%; GLA spleen mod: 9.4%; N370S GC mod: -7.7%; GAA inh: -0.7%; GLA inh pH 4.5: 6.7; aGlu spleen mod: -0.8%

How did CC(=O)Nc1ccc(NC(C)=O)s1 do in these assays?
GAA glycogen: 8.91µM*; GLA spleen mod: 4.2%; N370S GC mod: -11.4%; GAA inh: 1.7%; GLA inh pH 4.5: 4.8; aGlu spleen mod: -7.8%

Results for NNc1nc(-c2ccccc2)cc(-c2ccccc2O)n1 ?
GAA glycogen: 11.2µM*; GLA spleen mod: -7.6%; N370S GC mod: 4.1%; GAA inh: 1.8%; GLA inh pH 4.5: 1.0; aGlu spleen mod: -5.8%

How did Cc1cccc(NS(=O)(=O)c2ccc(C(=O)N3CCN(c4ccccc4O)CC3)cc2)c1C do in these assays?
GAA glycogen: 4.47µM*; N370S GC mod: -5.4%

What do the screens show for `CNC(=S)NNc1nncc2ccccc12`?
GAA glycogen: 10µM*; GLA spleen mod: 1.6%; N370S GC mod: 6.6%; GAA inh: 14.1%; GLA inh pH 4.5: -8.1; aGlu spleen mod: 4.1%

How did O=S(=O)(N/N=C\c1ccc(-c2ccccc2Cl)o1)c1ccccc1 do in these assays?
GAA glycogen: 24.9µM*; GLA spleen mod: 4.7%; N370S GC mod: 3.5%; GAA inh: 5.9%; GLA inh pH 4.5: 0.3; aGlu spleen mod: 3.7%

How did COc1ccc(C(=O)NNC2=CC(=O)CC(C)(C)C2)cc1 do in these assays?
GAA glycogen: inconclusive; GLA spleen mod: -0.3%; N370S GC mod: -4.7%; GAA inh: -0.7%; GLA inh pH 4.5: -3.4; aGlu spleen mod: -1.2%

How did CCCCN(CC)S(=O)(=O)c1ccc(C(=O)N(CCCN(C)C)c2nc3cc(C)cc(C)c3s2)cc1 do in these assays?
GAA glycogen: 15.8%; GLA spleen mod: -1.9%; N370S GC mod: inconclusive; GAA inh: -4.8%; GLA inh pH 4.5: -5.4; aGlu spleen mod: 5.2%

How did C(=N\Nc1ccccn1)/c1c[nH]c2ccccc12 do in these assays?
GAA glycogen: 35.5µM*; GLA spleen mod: 1.9%; N370S GC mod: -9.2%; GLA inh pH 4.5: -9.7; aGlu spleen mod: -0.1%

Results for COc1ccc(N2C(=O)CC(Nc3ccc(C)cc3)C2=O)cc1 (configuration not stated) ?
GAA glycogen: -18.3%; GLA spleen mod: 1.7%; N370S GC mod: 15.1%; GAA inh: 1.2%; GLA inh pH 4.5: -0.2; aGlu spleen mod: -4.3%

Results for COC(=O)CCCCCNc1ccc(C(=O)OC)cc1N ?
GAA glycogen: 22.4µM*; GLA spleen mod: 7.0%; N370S GC mod: -0.7%; GAA inh: inconclusive; GLA inh pH 4.5: -5.6; aGlu spleen mod: 3.0%

What do the screens show for `COc1ccc(/C=N/Nc2nc3ccccc3[nH]2)cc1OC`?
GAA glycogen: inconclusive; GLA spleen mod: 7.1%; N370S GC mod: -13.8%; GAA inh: -2.4%; GLA inh pH 4.5: -1.8; aGlu spleen mod: 1.7%

What do the screens show for `CCCCCCCCCCCCC1CO1` (configuration not stated)?
GLA spleen mod: -1.8%; N370S GC mod: -2.0%; aGlu spleen mod: 7.3%

Results for CCOC(=O)CSc1nnc(-c2cc(OC)c(OC)c(OC)c2)o1 ?
GAA glycogen: -8.5%; GLA spleen mod: -2.0%; N370S GC mod: 0.0%; GAA inh: 10.3%; GLA inh pH 4.5: 0.7; aGlu spleen mod: 8.1%

What do the screens show for `CC1CCC/C(=C\Nc2ccc(O)cc2)C1=O` (configuration not stated)?
GAA glycogen: 14.1µM*; GLA spleen mod: 6.8%; N370S GC mod: -23.1%; GAA inh: -8.5%; GLA inh pH 4.5: 1.1; aGlu spleen mod: 0.4%

What do the screens show for `FC(F)(F)c1ccccc1-c1nccc(NCc2ccccc2)n1`?
GLA spleen mod: 0.7%; N370S GC mod: 11.2µM*; GLA inh pH 4.5: -0.4; aGlu spleen mod: 12.7%

Results for c1ccc(Nc2cc(Nc3ccccc3)[nH]n2)cc1 ?
GAA glycogen: 28µM*; GLA spleen mod: -13.3%; N370S GC mod: 22.6%; GAA inh: -9.9%; GLA inh pH 4.5: 0.7; aGlu spleen mod: -9.7%

Results for COc1cc(C2Nc3cccc4cccc(c34)N2)ccc1O ?
GAA glycogen: 3.3%[76.3 µM]; N370S GC mod: 0.6%

What do the screens show for `Cc1cc(=O)oc2c(CN(C)Cc3ccccc3)c(O)ccc12`?
GAA glycogen: -4.5%; GLA spleen mod: inconclusive; N370S GC mod: inconclusive; GAA inh: inconclusive; GLA inh pH 4.5: inconclusive; aGlu spleen mod: inconclusive

Results for CC(C)CCNC(=O)C(CC(C)C)NC(=O)C1OC1C(=O)O (configuration not stated) ?
GLA spleen mod: -12.7%; N370S GC mod: -0.7%; aGlu spleen mod: 3.5%

Results for Cc1nnsc1C(=O)NNS(=O)(=O)c1cc(C(F)(F)F)cc(C(F)(F)F)c1 ?
GAA glycogen: inconclusive; GLA spleen mod: 5.7%; N370S GC mod: 9.4%; GAA inh: 4.1%; GLA inh pH 4.5: -6.1; aGlu spleen mod: 7.3%

What do the screens show for `C/C(=C\C(=O)c1ccc(C)o1)Nc1ccc2c(c1)OCO2`?
GAA glycogen: 28.2µM*; GLA spleen mod: 1.8%; N370S GC mod: 16.6%; GAA inh: 3.1%; GLA inh pH 4.5: -4.9; aGlu spleen mod: -3.3%

What do the screens show for `Cc1ccc(/C=N\Nc2nc3ccc(Cl)cc3[nH]2)o1`?
GAA glycogen: 6.26µM*; GLA spleen mod: 1.0%; N370S GC mod: -4.1%; GAA inh: 8.9%; GLA inh pH 4.5: 2.4; aGlu spleen mod: 3.2%

Results for CCOc1ccc(Cc2nnc(SCC(=O)c3ccc(OC)cc3)o2)cc1 ?
GAA glycogen: -7.6%; GLA spleen mod: 2.4%; N370S GC mod: 2.9%; GAA inh: -14.3%; GLA inh pH 4.5: -0.4; aGlu spleen mod: -4.8%
